Measured values from ChEMBL document CHEMBL4649982, “Selective targeting of Bromodomains of the Bromodomain-PHD Fingers family impairs osteoclast differentiation” (ACS Chem Biol, 2017).
Values joined by “and” are separate entries in the source; they are usually repeats but may differ in a detail not shown here. Equal values may be shown once.

Key:
[1] = target: Bromodomain-containing protein 4 (Homo sapiens) (UniProt O60885); conditions: Compound concentration 10.0 uM, Protein concentration 2.0 uM
[2] = target: T1, Transcription intermediary factor 1-alpha (Homo sapiens) (UniProt O15164); conditions: Compound concentration 10.0 uM, Protein concentration 2.0 uM
T1 sequence (whole entry): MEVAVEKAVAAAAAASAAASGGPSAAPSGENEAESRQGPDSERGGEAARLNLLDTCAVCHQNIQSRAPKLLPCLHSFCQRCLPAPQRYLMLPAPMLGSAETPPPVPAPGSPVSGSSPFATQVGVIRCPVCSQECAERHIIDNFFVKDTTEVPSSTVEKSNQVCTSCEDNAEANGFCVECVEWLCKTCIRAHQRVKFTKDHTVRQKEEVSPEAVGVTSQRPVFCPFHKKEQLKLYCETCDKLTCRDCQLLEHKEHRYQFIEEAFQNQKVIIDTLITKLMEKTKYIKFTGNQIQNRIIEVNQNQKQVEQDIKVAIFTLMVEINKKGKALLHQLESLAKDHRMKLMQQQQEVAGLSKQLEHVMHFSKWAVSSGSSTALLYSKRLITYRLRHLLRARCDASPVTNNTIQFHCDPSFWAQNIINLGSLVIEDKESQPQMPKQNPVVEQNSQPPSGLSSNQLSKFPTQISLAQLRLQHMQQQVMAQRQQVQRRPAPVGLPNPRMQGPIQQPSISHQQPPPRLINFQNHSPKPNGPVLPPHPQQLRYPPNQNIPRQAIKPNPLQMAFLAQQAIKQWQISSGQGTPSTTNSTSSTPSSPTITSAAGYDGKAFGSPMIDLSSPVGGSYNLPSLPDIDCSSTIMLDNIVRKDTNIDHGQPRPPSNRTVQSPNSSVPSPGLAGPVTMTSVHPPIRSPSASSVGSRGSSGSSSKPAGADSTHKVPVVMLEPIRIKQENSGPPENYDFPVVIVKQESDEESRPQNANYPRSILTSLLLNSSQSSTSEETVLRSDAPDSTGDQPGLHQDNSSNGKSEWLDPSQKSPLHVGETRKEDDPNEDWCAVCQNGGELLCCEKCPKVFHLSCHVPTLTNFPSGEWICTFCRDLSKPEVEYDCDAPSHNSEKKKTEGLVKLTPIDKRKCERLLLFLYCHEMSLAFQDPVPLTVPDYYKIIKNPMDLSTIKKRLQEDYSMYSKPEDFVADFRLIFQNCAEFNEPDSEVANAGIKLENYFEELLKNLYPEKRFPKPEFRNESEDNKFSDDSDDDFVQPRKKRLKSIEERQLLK

## COc1cc2c(cc1NS(=O)(=O)c1ccc(Br)cc1C)n(C)c(=O)n2C
[1]
  ΔTm: 1.42 °C and 2.26 °C
[2]
  ΔTm: 2.87 °C
